Results on seven compounds are retold here after ChEMBL document CHEMBL1961873, “Compounds: GSK PKIS; Assays: Nanosyn kinase panel” (2012).

For assay [1], the target named is T1, Aurora kinase A (Homo sapiens) (UniProt O14965).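 Also: values are mean percent inhibition.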
T1 sequence (whole entry): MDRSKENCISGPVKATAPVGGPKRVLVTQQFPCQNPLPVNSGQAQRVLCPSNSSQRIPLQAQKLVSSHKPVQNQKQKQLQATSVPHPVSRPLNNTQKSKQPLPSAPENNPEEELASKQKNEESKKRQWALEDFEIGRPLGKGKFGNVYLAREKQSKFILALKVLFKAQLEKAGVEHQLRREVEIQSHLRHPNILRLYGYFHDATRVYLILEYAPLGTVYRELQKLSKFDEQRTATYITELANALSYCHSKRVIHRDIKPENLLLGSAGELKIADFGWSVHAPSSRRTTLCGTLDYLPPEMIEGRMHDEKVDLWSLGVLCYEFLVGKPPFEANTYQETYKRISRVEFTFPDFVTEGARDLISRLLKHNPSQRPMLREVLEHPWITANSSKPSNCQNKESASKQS
To be noted: at 1 µM.

The target in assay [2] is Aurora kinase B (Homo sapiens) (UniProt Q96GD4). To be noted: at 0.1 µM.
For assay [3] the target is unchanged. To be noted: at 1 µM.
Assay [4] has as its target T2, Aurora kinase C (Homo sapiens) (UniProt Q9UQB9).
T2 sequence (whole entry): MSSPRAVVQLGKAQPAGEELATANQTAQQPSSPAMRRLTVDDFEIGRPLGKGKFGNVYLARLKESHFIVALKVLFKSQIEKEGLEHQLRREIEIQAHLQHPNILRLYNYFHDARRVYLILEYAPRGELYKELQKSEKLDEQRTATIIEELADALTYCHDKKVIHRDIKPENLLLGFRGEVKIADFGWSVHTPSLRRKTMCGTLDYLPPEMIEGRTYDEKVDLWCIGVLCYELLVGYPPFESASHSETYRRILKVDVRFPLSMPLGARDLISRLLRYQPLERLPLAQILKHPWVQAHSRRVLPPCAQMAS
The settings on record: at 0.1 µM.

Assay [5] concerns the target T2, Aurora kinase C (Homo sapiens). To be noted: at 1 µM.
The target in assay [6] is Serine/threonine-protein kinase 10 (Homo sapiens) (UniProt O94804). The settings on record: at 0.1 µM.
Assay [7] shares this target. To be noted: at 1 µM.
Assay [8] addresses T3, Mitogen-activated protein kinase kinase kinase kinase 2 (Homo sapiens) (UniProt Q12851).
T3 sequence (whole entry): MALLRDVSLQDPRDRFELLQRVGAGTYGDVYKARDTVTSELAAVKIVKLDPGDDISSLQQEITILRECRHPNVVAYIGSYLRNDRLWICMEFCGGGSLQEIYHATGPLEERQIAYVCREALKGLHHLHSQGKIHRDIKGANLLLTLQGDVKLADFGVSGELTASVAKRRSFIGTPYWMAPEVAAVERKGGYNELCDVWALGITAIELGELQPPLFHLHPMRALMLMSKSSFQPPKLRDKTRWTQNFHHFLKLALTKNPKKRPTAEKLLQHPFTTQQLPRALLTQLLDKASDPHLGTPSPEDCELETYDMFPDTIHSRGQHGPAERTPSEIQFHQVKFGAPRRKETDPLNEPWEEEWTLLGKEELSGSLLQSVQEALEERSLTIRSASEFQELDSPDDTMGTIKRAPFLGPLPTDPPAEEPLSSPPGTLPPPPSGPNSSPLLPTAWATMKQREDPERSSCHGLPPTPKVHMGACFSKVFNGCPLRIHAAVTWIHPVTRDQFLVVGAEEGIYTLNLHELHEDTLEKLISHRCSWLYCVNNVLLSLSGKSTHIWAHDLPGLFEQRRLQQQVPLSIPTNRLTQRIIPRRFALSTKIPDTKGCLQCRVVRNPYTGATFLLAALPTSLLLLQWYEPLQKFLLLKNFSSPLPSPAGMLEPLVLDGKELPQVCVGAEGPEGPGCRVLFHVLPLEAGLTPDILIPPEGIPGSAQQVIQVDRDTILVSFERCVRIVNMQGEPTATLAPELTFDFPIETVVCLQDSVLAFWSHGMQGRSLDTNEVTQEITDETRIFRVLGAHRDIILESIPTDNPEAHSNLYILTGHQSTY
The settings on record: at 0.1 µM.

Assay [9] deals with T3, Mitogen-activated protein kinase kinase kinase kinase 2 (Homo sapiens). To be noted: at 1 µM.
Assay [10] concerns the target Mitogen-activated protein kinase kinase kinase kinase 4 (Homo sapiens) (UniProt O95819). The settings on record: at 0.1 µM.
Assay [11] shares this target. To be noted: at 1 µM.
Assay [12] concerns the target Dual specificity mitogen-activated protein kinase kinase 1 (Homo sapiens) (UniProt Q02750). To be noted: at 0.1 µM.
Assay [13] shares this target. To be noted: at 1 µM.
Assay [14] concerns the target Misshapen-like kinase 1 (Homo sapiens) (UniProt Q8N4C8). To be noted: at 0.1 µM.
Assay [15] shares this target. To be noted: at 1 µM.
Assay [16] has as its target T4, Serine/threonine-protein kinase 4 (Homo sapiens) (UniProt Q13043).
T4 sequence (whole entry): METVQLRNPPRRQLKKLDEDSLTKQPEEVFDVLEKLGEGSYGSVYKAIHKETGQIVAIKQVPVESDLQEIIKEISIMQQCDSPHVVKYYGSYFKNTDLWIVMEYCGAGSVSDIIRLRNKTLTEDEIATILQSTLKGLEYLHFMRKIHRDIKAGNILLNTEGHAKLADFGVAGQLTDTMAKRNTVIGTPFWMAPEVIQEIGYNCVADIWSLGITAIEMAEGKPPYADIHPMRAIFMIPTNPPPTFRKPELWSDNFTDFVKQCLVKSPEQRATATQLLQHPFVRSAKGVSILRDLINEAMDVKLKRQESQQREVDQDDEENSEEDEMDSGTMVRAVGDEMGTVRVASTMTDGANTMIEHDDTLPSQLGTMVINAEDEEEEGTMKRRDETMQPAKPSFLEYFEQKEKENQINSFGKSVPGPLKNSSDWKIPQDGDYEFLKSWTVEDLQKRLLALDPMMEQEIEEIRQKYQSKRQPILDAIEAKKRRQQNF
To be noted: at 0.1 µM.

The target in assay [17] is T4, Serine/threonine-protein kinase 4 (Homo sapiens). The settings on record: at 1 µM.
The target of assay [18] is T5, Serine/threonine-protein kinase 3 (Homo sapiens) (UniProt Q13188).
T5 sequence (whole entry): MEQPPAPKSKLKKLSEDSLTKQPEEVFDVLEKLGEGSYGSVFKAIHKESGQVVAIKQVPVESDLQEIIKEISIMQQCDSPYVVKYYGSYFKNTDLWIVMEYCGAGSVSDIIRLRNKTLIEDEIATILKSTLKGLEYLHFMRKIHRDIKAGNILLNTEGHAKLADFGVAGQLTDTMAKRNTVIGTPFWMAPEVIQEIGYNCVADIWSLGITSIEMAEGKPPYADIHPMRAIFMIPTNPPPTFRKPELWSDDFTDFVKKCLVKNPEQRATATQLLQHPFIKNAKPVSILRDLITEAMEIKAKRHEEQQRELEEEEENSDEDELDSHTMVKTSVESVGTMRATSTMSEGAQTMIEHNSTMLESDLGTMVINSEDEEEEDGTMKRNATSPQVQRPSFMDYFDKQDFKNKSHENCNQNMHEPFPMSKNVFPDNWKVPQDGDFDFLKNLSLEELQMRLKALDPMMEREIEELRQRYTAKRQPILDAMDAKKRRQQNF
To be noted: at 0.1 µM.

Assay [19] deals with T5, Serine/threonine-protein kinase 3 (Homo sapiens). To be noted: at 1 µM.
For assay [20], the target named is Serine/threonine-protein kinase 26 (Homo sapiens) (UniProt Q9P289). The settings on record: at 0.1 µM.
Chain of Serine/threonine-protein kinase 26 (Homo sapiens) (Q9P289 2-416 limits assumed): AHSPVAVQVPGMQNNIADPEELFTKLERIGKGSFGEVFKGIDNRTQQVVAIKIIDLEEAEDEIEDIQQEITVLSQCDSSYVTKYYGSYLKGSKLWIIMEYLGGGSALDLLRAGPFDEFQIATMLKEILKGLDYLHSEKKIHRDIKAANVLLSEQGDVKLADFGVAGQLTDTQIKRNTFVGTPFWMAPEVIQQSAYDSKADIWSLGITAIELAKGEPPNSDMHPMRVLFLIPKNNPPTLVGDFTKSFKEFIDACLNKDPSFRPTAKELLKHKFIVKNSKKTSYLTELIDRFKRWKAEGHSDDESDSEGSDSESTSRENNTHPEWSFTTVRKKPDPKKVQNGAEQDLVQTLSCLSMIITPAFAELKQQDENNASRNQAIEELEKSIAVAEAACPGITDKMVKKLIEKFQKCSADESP

Chain of Mitogen-activated protein kinase kinase kinase kinase 4 (Homo sapiens) (O95819 2-1239 limits assumed): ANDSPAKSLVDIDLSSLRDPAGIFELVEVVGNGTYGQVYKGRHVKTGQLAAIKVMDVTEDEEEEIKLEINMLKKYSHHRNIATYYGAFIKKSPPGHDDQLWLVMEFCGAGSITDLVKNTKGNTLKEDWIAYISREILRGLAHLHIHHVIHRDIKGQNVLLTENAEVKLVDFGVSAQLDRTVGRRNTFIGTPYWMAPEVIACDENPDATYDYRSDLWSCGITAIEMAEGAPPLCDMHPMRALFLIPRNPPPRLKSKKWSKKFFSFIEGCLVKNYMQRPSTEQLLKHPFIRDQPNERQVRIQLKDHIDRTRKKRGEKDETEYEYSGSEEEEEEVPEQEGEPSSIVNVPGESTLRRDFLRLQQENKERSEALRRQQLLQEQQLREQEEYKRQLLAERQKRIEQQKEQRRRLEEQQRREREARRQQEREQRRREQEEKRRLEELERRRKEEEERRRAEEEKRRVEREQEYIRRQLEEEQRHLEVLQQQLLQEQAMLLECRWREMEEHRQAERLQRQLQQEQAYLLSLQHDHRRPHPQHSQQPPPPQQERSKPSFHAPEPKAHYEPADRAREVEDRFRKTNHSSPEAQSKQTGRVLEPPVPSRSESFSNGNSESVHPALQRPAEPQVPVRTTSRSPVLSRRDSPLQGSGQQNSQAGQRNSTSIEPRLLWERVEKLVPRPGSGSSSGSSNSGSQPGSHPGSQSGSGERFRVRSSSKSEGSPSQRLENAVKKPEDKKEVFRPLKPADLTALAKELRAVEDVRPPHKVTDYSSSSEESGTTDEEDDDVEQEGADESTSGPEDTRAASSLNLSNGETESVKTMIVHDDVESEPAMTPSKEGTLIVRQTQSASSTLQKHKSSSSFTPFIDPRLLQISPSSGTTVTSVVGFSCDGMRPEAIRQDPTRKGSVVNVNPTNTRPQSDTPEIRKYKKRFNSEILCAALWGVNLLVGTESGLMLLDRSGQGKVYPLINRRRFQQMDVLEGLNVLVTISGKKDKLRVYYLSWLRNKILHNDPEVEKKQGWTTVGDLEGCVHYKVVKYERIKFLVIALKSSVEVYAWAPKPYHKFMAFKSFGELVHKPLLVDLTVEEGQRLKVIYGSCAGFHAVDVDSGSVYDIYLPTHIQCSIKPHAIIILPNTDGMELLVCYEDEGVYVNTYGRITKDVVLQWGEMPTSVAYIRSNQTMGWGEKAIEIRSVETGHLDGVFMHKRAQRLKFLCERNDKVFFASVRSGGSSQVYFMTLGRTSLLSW
Chain of Serine/threonine-protein kinase 10 (Homo sapiens) (O94804 whole entry, looked up): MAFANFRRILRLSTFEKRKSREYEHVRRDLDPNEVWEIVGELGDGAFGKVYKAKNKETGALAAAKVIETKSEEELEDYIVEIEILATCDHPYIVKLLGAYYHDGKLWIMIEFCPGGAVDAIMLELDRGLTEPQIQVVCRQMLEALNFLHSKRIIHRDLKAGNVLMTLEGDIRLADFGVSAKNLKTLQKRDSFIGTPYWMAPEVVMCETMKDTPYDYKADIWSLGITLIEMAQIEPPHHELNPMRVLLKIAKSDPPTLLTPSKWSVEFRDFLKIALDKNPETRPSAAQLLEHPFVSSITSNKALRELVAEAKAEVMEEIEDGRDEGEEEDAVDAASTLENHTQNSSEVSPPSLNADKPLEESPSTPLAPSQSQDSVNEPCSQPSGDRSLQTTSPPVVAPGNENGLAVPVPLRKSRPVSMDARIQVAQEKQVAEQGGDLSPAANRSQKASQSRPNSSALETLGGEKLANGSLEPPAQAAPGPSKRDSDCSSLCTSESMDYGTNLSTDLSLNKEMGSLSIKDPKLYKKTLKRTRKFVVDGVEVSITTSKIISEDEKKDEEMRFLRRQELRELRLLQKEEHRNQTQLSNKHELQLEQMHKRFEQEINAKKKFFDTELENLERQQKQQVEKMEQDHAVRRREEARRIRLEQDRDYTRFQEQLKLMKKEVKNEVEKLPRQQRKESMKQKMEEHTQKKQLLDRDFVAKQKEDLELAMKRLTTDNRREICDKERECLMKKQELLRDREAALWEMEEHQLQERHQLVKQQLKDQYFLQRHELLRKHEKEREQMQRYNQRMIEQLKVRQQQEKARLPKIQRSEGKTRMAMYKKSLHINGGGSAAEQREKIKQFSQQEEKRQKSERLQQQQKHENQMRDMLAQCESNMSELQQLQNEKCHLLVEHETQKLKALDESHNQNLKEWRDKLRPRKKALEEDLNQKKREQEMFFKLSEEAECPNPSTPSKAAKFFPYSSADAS
Chain of Dual specificity mitogen-activated protein kinase kinase 1 (Homo sapiens) (Q02750 whole entry): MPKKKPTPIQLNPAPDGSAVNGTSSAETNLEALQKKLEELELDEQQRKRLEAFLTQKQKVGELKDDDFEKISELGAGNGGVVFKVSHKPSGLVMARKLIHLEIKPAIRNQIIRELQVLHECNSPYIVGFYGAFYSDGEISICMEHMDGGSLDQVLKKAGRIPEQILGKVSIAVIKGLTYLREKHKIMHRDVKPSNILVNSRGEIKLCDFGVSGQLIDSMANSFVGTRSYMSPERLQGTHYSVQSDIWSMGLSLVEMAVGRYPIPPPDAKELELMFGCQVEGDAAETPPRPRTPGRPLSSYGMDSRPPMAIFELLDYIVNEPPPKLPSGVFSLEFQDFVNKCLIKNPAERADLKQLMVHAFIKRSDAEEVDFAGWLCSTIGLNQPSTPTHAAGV
Chain of Misshapen-like kinase 1 (Homo sapiens) (Q8N4C8 whole entry, looked up): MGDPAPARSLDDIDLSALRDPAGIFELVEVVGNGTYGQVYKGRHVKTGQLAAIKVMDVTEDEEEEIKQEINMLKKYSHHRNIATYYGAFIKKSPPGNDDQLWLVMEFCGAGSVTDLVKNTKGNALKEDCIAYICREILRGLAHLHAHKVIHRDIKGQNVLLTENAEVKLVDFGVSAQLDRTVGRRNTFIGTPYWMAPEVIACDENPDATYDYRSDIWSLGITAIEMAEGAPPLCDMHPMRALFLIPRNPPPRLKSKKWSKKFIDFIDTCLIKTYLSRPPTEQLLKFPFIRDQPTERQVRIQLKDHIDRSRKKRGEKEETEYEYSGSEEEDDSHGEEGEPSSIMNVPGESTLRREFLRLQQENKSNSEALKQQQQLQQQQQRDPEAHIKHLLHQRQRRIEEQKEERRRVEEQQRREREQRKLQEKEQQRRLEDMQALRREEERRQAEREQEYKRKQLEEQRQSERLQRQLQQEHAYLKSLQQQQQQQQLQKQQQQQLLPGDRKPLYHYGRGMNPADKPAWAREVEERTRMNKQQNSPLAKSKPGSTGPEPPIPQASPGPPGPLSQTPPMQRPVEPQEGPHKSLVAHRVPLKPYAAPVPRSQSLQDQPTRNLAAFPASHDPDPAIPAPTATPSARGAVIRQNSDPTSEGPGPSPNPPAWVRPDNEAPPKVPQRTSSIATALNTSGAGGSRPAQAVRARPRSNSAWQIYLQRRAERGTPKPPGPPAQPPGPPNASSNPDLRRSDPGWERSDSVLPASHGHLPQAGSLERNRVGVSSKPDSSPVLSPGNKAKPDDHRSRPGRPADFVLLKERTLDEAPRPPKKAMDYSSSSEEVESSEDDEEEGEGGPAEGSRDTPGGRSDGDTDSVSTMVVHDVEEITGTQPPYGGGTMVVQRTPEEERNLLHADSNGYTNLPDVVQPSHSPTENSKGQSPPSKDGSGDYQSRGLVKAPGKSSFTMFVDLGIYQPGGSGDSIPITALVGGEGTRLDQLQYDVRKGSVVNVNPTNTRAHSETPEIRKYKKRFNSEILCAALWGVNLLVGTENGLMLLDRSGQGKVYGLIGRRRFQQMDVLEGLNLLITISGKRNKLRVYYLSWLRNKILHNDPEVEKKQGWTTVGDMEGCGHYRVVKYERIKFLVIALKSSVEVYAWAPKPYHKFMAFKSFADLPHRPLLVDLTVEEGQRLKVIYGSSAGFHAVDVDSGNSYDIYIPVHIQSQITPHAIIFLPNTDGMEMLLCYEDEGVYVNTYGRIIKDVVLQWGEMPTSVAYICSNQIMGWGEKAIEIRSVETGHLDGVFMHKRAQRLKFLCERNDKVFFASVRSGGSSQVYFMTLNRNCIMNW
Chain of Aurora kinase B (Homo sapiens) (Q96GD4 whole entry): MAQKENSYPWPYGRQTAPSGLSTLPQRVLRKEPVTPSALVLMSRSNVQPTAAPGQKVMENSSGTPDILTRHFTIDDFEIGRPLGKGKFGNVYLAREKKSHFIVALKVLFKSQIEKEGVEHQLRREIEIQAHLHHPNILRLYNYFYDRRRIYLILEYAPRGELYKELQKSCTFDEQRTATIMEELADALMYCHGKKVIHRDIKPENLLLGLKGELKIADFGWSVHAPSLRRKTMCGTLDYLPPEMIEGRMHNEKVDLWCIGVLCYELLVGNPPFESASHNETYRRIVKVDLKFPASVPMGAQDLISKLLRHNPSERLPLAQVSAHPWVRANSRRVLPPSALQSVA

Regarding `Cc1ccc(NC(=O)CC2CC2)cc1-c1ccc(C(=O)NCC2CC2)cc1`, the inhibition is 8.68% in assay [1]; 0.07% in [2]; 6.1% in assay [3]; 1.19% in assay [4]; -2.19% in assay [5]; 3.11% in assay [6]. Moreover, the inhibition in [7] worked out at 8.8%; in [8], 0.05%; in assay [9] it was 3.42%; in assay [10] it was 2.06%; in assay [11] it was 9.33%; in assay [12], 3.69%. For the same compound, the inhibition in [13] was determined as 2.73%; in assay [14] it was 2.74%; in assay [15] it was 5.47%; in assay [16], 5.3%; in assay [17], 8.01%; in assay [18], 4.49%. For the same compound, the values for the inhibition in assay [19] and in assay [20] were 5.72% and 0.36%, respectively.
On to `Cc1ccc(O)cc1Nc1ccnc2ccc(S(C)(=O)=O)cc12`, for which the inhibition was 6.17% in [1]; 2.16% in assay [2]; 5.99% in [3]; 0.93% in assay [4]; -0.69% in assay [5]; 8.9% in [6]. Moreover, the inhibition in assay [7] was determined as 36.7%; in assay [8] it was 5.18%; in assay [9], 31%; in assay [10], 8.02%; in [11] it was 35.1%; in assay [12], 7.84%. For the same compound, the inhibition turned out to be 8.37% in assay [13]; 10.4% in assay [14]; 30.5% in assay [15]; 4.65% in assay [16]; 8.35% in assay [17]; 5.45% in [18]. In addition, the inhibition was 8.06% in [19] and -0.99% in [20].
Turning to `CCOc1nccc2c1nc(-c1nonc1N)n2CC`, the inhibition in assay [1] is 8.92%; in [2] it was 5.61%; in assay [3] it was 8.46%; in [4], 2.28%; in assay [5], -5.69%; in assay [6], 11.5%. Besides, the inhibition in assay [7] was 19.9%; in assay [8] it was 5.01%; in [9] it was 10.6%; in assay [10], 3.98%; in assay [11] it was 14.3%; in assay [12], 3.44%. The inhibition in assay [13] was 3.14%; in assay [14], 5.33%; in assay [15] it was 13.8%; in assay [16], 12.1%; in assay [17], 22.7%; in assay [18], 11.4%. Moreover, the inhibition in [19] worked out at 21.8%; in [20], 0.4%.
For `Cc1ccc2c(-c3ccnc(Nc4ccc5c(c4)OCCO5)n3)c(-c3ccc(C(F)(F)F)cc3)nn2n1`, the inhibition was 0.25% in assay [1]; -0.46% in [2]; -2.36% in [3]; 0.45% in [4]; 1.78% in assay [5]; 3.03% in assay [6]. The inhibition was 5.81% in assay [7]; 1.07% in [8]; 2.41% in [9]; 0.41% in assay [10]; -0.58% in assay [11]; 1.89% in assay [12]. Also, the inhibition in assay [13] is 1.58%; in assay [14], 0.81%; in assay [15], -1.31%; in [16] it was 0.92%; in [17], 3.55%; in assay [18] it was 0.03%. Besides, the inhibition in assay [19] was determined as 2.76%; in assay [20] it was 1.07%.
Consider `N#Cc1cccc(Nc2nccc(-c3cnn4ncccc34)n2)c1`, for which the inhibition in assay [1] is 74.5%; in assay [2], 19.3%; in [3], 64%; in assay [4] it was 18.5%; in assay [5] it was 96.7%; in [6], 5.05%. Also, the inhibition in assay [7] was found to be 15.8%; in assay [8], 11%; in assay [9], 45.8%; in assay [10], 19.3%; in assay [11], 64.3%; in [12], 19.5%. Also, the inhibition in [13] came to 63%; in assay [14] it was 16.6%; in assay [15], 53.4%; in assay [16], 8.96%; in [17], 27.6%; in assay [18], 7.72%. For the same compound, the results for the inhibition in [19] and in assay [20] were 24.4% and -0.39%, respectively.
For the compound `CC(C)c1ccc(Nc2nccc(-c3cnn4ncccc34)n2)cc1`, the inhibition in [1] was 65.8%; in assay [2], 7.65%; in assay [3], 43.1%; in assay [4], 5.11%; in assay [5] it was 74.6%; in [6], 3.13%. For the same compound, the inhibition in [7] turned out to be 8.29%; in [8], 1.97%; in [9] it was 23.4%; in [10] it was 4.8%; in [11] it was 18.7%; in [12] it was 2.79%. Moreover, the inhibition in assay [13] amounted to 9.57%; in [14], 3.97%; in [15] it was 14.6%; in [16] it was 4.71%; in assay [17], 20.1%; in assay [18], 5.07%. Further, the inhibition worked out at 18.6% in assay [19] and 0.23% in [20].
As for `Cc1ccc(C(=O)NC2CC2)cc1-c1ccc2[nH]ncc2c1`, the inhibition in assay [1] is -1.72%; in assay [2], -2.69%; in assay [3], -0.44%; in assay [4] it was -3.29%; in assay [5] it was 0.5%; in [6], -0.03%. For the same compound, the inhibition in assay [7] was -1.42%; in assay [8], -1.74%; in assay [9] it was 5.05%; in assay [10], -2.51%; in assay [11], -0.85%; in [12], -3.43%. Besides, the inhibition is -3.98% in assay [13]; -4.28% in [14]; -1.78% in [15]; -2.09% in [16]; 1.26% in assay [17]; -4.71% in [18]. The figures for the inhibition in assay [19] and in [20] were -2.04% and -0.05%, respectively.
